Measurements as given in PubChem BioAssay (NCATS).
“And” between values parts separate entries of the source, which are not always exact repeats. Equal values may be shown once. Records with an inconclusive call do not appear. Entries that show only a call come without a potency. The source made the active and inactive calls. Calls come from the whole dose curve; as a rule, active = well fitted curve in the direction sought with a large enough effect; inconclusive = small, poorly fitted or top-dose-only effect, or another doubt; inactive = no such curve, though single readings can be large; an effect the other way counts as inactive or inconclusive.

Key:
[1] = target: N-terminal Xaa-Pro-Lys N-methyltransferase 1 (Homo sapiens) (UniProt Q9BV86); assay: qHTS Assay for Inhibitors of N-terminal methyltransferase 1 (NTMT1): LOPAC validation of the NTMT1 SAHH-coupled ThioGlo3 Assay (AID 1347143); details: recombinant NTMT1, SAHH-coupled ThioGlo3 fluorescence; series mostly up to 114 µM;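 note: SAH from peptide methylation measured as thiol fluorescence via SAHH coupling and ThioGlo3; nearly all actives have a fitted effect of over 70% in size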; note: potency is the fitted concentration of half-maximal effect
In short: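 In this qHTS pilot against the LOPAC set, 125nM NTMT1 met compounds tested at multiple concentrations, and fluorescence was normalized to background.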

[2] = system: Zika virus NS2B-NS3 protease; assay: Primary screen GU AMC qHTS for Zika virus inhibitors (AID 1347154); details: Zika NS2B-NS3 unlinked protease, AMC fluorogenic substrate; series mostly up to 54.1 µM; note: nearly all actives have a fitted effect of over 70% in size; note: potency is the fitted concentration of half-maximal effect
In short: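 Unlinked Zika NS2B hydrophilic domain/NS3 protease domain noncovalent complex (25 nM final) in 10 mM Tris-HCl pH 8.0, 0.01% Tween 20, with AMC peptide substrate. Fluorescence (ex 340, em 450 nm) change over 15 min, room temperature; percent inhibition fitted to 4-parameter Hill equation.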

[3] = system: Zika virus NS2B-NS3 protease (linked construct); assay: Confirmatory screen NINDS AMC qHTS for Zika virus inhibitors (AID 1347152); details: Purified linked NS2B-NS3, AMC substrate fluorescence; series mostly up to 56.6 µM; note: nearly all actives have a fitted effect of over 70% in size; note: potency is the fitted concentration of half-maximal effect
In short: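 Concentration-response confirmation used the NINDS linked protease (NS2B hydrophilic domain joined to NS3 protease domain), 1 nM, with a 15-min compound preincubation. Substrate, Nle-KRR-AMC at 10 microM, was read by UV fluorescence before and after 15 min.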

[4] = system: Zika virus NS2B-NS3 protease (unlinked complex); assay: Confirmatory screen GU AMC qHTS for Zika virus inhibitors (AID 1347153); details: Recombinant NS2B-NS3 protease, AMC substrate fluorescence; series mostly up to 57.1 µM; note: nearly all actives have a fitted effect of over 70% in size; note: potency is the fitted concentration of half-maximal effect
In short: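 Unlinked enzyme 25 nM, Tris pH 8.0/0.01% Tween 20; cpd 15 min RT, dark; + AMC substrate 10 µM (Km 18.3 µM); 340/450 nm read at t0 and 15 min; % inhibition → 4-param fit.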

[5] = Confirmatory screen NINDS Rhodamine qHTS for Zika virus inhibitors (AID 1347161); details: purified enzyme assay, Rhodamine110 substrate fluorescence, 15 min; series mostly up to 114 µM; note: nearly all actives have a fitted effect of over 60% in size; note: potency is the fitted concentration of half-maximal effect
In short: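 In 10 mM Tris-HCl pH 8.0 containing 0.01% Tween 20, linked NS2B-NS3 protease (25 nM final) is exposed to test compounds for 15 min. Cleavage of 1.5 microM Rhodamine110 substrate is tracked by fluorescence over 15 min.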

[6] = system: Zika virus NS2B-NS3 protease (unlinked); assay: Optimization of GU AMC qHTS for Zika virus inhibitors: Unlinked NS2B-NS3 protease assay (AID 1347151); details: recombinant ZIKV NS2B-NS3 protease, fluorogenic AMC substrate; series mostly up to 52.5 µM; note: nearly all actives have a fitted effect of over 80% in size; note: potency is the fitted concentration of half-maximal effect
In short: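 In this qHTS, compounds acted on 25 nM unlinked Zika NS2B–NS3 in pH 8.0 Tris/Tween buffer. Cleavage of an AMC peptide ran 15 min at room temperature, to about 20% conversion.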

Furin (Homo sapiens) = Furin (Homo sapiens) (UniProt P09958); assay: Furin counterscreen qHTS for Zika virus inhibitors (AID 1347149); details: furin enzymatic counterscreen, fluorogenic substrate; series mostly up to 57.5 µM; note: nearly all actives have a fitted effect of over 70% in size; note: potency is the fitted concentration of half-maximal effect
In short: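 Counterscreen measures cleavage of 2 microM BOC-RVRR-AMC, below its ~15 microM Km, by 5 nM full-length human furin at pH 7.0 after a 15-min compound preincubation. Inhibition derives from the 15-min fluorescence increase at 37C.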

[7] = Confirmatory screen GU Rhodamine qHTS for Zika virus inhibitors qHTS (AID 1347157); details: purified enzyme assay, Rhodamine110 substrate fluorescence, 15 min; series mostly up to 114 µM; note: nearly all actives have a fitted effect of over 70% in size; note: potency is the fitted concentration of half-maximal effect
In short: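 Enzyme 25 nM in Tris-HCl pH 8.0 + 0.01% Tween 20; compounds up to 114 microM, 15 min RT dark; + Rhod110 substrate 1.5 microM; read t0 and 15 min; delta fluorescence → % inhibition → 4-parameter Hill fit.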

[8] = ZIKV-mCherry secondary qHTS for Zika virus inhibitors (AID 1347158); details: Vero cells, ZIKV-mCherry infection imaging, 48-72 h; series mostly up to 32.6 µM; note: potency is the fitted concentration of half-maximal effect
In short: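 This orthogonal imaging screen measured ZIKV-mCherry infection of Vero cells exposed to compound, MOI 1, 48-72 h. Percent infection came from segmented nuclei scored mCherry-positive above 3 SD of negative controls.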

[9] = system: Zika virus NS2B-NS3 protease (unlinked complex); assay: Primary screen GU Rhodamine qHTS for Zika virus inhibitors: Unlinked NS2B-NS3 protease assay (AID 1347159); details: Recombinant ZIKV NS2B-NS3 protease, Rhodamine110 substrate fluorescence; series mostly up to 107 µM; note: nearly all actives have a fitted effect of over 60% in size; note: potency is the fitted concentration of half-maximal effect
In short: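 Unlinked NS2B/NS3, 25 nM; Rhod110 peptide, 1.5 microM; compounds, up to 114 microM. Reaction run 15 min at RT in 10 mM Tris-HCl pH 8.0, 0.01% Tween 20; kinetic fluorescence change fitted with a 4-parameter Hill model.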

[10] = system: Zika virus NS2B-NS3 protease (linked); assay: 384 well plate NINDS AMC confirmatory qHTS for Zika virus inhibitors (AID 1347163); details: Recombinant NS2B-NS3 protease, Ac-VKTGKR-AMC fluorescence; series mostly up to 100 µM; note: potency is the fitted concentration of half-maximal effect; nearly all actives have a fitted effect of over 50% in size
In short: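 Enzyme (5, 30 or 60 nM final) first met test compounds for ~15 min. The AMC-tagged peptide Ac-VKTGKR-AMC followed at 30 microM. Fluorescence was then recorded at 25 min and scaled against no-enzyme and no-inhibitor wells.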

[11] = system: Zika virus NS2B-NS3 protease (linked construct); assay: 384 well plate NINDS Rhodamine confirmatory qHTS for Zika virus inhibitors (AID 1347164); details: rhodamine-110 peptide substrate fluorescence; series mostly up to 100 µM; note: nearly all actives have a fitted effect of over 65% in size; note: potency is the fitted concentration of half-maximal effect
In short: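 Cleavage of Ac-LKRR-Rhodamine 110 (10 microM final) by linked protease (final 5, 30 or 60 nM) was followed as fluorescence at 485/538 nm after 25 min, room temperature, dark. Compounds preincubated ~15 min.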

[12] = system: Zika virus NS2B-NS3 protease (linked construct); assay: Primary screen NINDS Rhodamine qHTS for Zika virus inhibitors (AID 1347160); details: purified NS2B-NS3 protease, Rhodamine110 substrate fluorescence; series mostly up to 57.1 µM; note: nearly all actives have a fitted effect of over 55% in size
In short: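 Single-chain NS2B-NS3 protease, 25 nM, pH 8.0; compounds preincubated 15 min. Activity: Rhodamine110 release from 1.5 microM substrate over 15 min, room temperature, data fitted to 4-parameter Hill.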

Furin (Homo sapiens), sequence (P09958 whole entry, looked up): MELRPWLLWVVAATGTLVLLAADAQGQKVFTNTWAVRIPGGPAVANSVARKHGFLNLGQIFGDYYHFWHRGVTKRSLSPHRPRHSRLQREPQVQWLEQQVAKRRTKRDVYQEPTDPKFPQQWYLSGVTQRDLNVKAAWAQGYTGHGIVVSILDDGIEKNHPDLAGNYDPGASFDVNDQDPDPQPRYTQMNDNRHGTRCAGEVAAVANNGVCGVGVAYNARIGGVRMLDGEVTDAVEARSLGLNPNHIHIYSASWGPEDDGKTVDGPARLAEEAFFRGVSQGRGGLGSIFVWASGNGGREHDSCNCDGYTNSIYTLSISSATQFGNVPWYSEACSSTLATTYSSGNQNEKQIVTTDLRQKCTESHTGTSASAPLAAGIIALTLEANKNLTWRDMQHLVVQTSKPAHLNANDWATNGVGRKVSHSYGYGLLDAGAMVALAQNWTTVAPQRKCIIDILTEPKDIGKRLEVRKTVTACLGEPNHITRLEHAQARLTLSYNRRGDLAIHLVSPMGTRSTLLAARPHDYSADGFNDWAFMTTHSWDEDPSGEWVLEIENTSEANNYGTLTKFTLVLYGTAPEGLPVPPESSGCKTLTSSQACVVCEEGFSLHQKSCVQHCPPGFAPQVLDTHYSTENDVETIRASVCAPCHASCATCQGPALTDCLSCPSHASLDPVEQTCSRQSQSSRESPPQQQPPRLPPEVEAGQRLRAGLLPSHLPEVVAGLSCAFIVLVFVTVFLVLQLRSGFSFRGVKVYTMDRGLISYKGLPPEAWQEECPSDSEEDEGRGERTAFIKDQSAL
N-terminal Xaa-Pro-Lys N-methyltransferase 1 (Homo sapiens), sequence (Q9BV86 whole entry, looked up): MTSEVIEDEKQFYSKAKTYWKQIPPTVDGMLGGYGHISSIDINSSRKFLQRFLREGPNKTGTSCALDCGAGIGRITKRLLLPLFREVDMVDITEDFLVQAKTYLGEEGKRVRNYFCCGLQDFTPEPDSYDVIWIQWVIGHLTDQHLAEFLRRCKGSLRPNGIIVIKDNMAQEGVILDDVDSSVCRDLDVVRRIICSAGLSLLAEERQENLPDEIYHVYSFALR

Question: Which Potency [1] does the source give for CCOC(=O)C1=C[C@]2(CC)CCCN3CCc4c(n1c1ccccc41)[C@@H]32 here?
Answer: inactive

Question: What about the Potency [2] of the same molecule?
Answer: inactive

Question: For Cc1[nH]c(=O)c(C#N)cc1-c1ccncc1, which Potency [3] is on record?
Answer: inactive

Question: And the Potency [4]?
Answer: inactive

Question: What about the Potency [2] of the same molecule?
Answer: inactive

Question: And the Potency [5]?
Answer: inactive

Question: With CC(=O)Oc1ccccc1C(=O)O as the molecule, how does the Potency [6] read?
Answer: 26.7 µM (active)

Question: What about the Potency [2] of the same molecule?
Answer: 21.2 µM (active)

Question: Which results are given for NCCc1ccc(O)c(O)c1?
Answer: Potency [1]: 44.7 µM (active); Potency [2]: inactive

Question: For NC[C@H](O)c1ccc(O)c(O)c1, which Potency [6] is on record?
Answer: inactive

Question: And the Potency [2]?
Answer: 10.2 µM (active) and 11.9 µM (active)

Question: For CCn1c(-c2nonc2N)nc2cnc(Oc3cccc(NC(=O)c4ccc(OCCN5CCOCC5)cc4)c3)cc21, which Potency [2] is on record?
Answer: inactive

Question: Which Potency (Furin (Homo sapiens)) does the source give for Cc1cc(SCc2sc(-c3ccc(C(F)(F)F)cc3)nc2C)ccc1OCC(=O)O here?
Answer: inactive

Question: What about the Potency [3] of the same molecule?
Answer: 19.7 µM (active)

Question: What about the Potency [7] of the same molecule?
Answer: 2.48 µM (active)

Question: What about the Potency [8] of the same molecule?
Answer: inactive

Question: What about the Potency [9] of the same molecule?
Answer: 3.55 µM (active)

Question: And the Potency [5]?
Answer: 2.78 µM (active) and 3.12 µM (active)

Question: What about the Potency [10] of the same molecule?
Answer: 2.82 µM (active)

Question: What about the Potency [11] of the same molecule?
Answer: 2.82 µM (active)

Question: What does the source list for CCCc1nn(C)c2c(=O)[nH]c(-c3cc(S(=O)(=O)N4CCN(C)CC4)ccc3OCC)nc12?
Answer: Potency [6]: inactive; Potency [2]: inactive; Potency [9]: inactive; Potency [12]: inactive

Question: For CC(c1cc2ccccc2s1)N(O)C(N)=O (stereo not given), which Potency [2] is on record?
Answer: inactive

Question: Which Potency [2] does the source give for O=c1ncn2nc(Sc3ccc(F)cc3F)ccc2c1-c1c(Cl)cccc1Cl here?
Answer: inactive

Question: For CCN(c1ccccc1)c1cc(NC)[n+](C)c(C)n1, which Potency [2] is on record?
Answer: inactive

Question: Which Potency [6] does the source give for N=c1nc(N2CCCCC2)cc(N)n1O here?
Answer: inactive

Question: For COc1ccc2c3n(c(=NC(=O)c4cccnc4)nc2c1OC)CCN3, which Potency [2] is on record?
Answer: inactive

Question: What does the source list for COc1ccccc1-c1cccc(-c2c(O)c3cc(C#N)c(Cl)cc3[nH]c2=O)c1?
Answer: Potency (Furin (Homo sapiens)): inactive; Potency [4]: inactive; Potency [2]: 49.4 µM (active); Potency [5]: 27.8 µM (active); Potency [10]: 50.1 µM (active); Potency [11]: 7.08 µM (active)

Question: Which Potency (Furin (Homo sapiens)) does the source give for O=C(C1CC1)N1CC[C@@H](Cn2c(-c3ccc(-c4ccc5occc5c4)cc3)nc3cnccc32)C1 here?
Answer: 15.2 µM (active)

Question: And the Potency [3]?
Answer: 24.1 µM (active)

Question: And the Potency [4]?
Answer: 24.1 µM (active)

Question: What about the Potency [2] of the same molecule?
Answer: 10.8 µM (active)

Question: With COc1ccc(C2=N[C@H](c3ccc(Cl)cc3)[C@H](c3ccc(Cl)cc3)N2C(=O)N2CCNC(=O)C2)c(OC(C)C)c1 as the molecule, how does the Potency [2] read?
Answer: inactive

Question: Which Potency [2] does the source give for COc1ccc([C@@H]2CC(=O)c3c(O)cc(O[C@@H]4O[C@H](CO[C@@H]5O[C@@H](C)[C@H](O)[C@@H](O)[C@@H]5O)[C@@H](O)[C@H](O)[C@@H]4O)cc3O2)cc1O here?
Answer: inactive

Question: Which Potency [6] does the source give for O=C(O)COCCN1CCN(C(c2ccccc2)c2ccc(Cl)cc2)CC1 (stereo not given) here?
Answer: inactive

Question: And the Potency [2]?
Answer: inactive

Question: Which results are given for Cc1cccc(-c2[nH]c(C(C)(C)C)nc2-c2ccc3nccnc3c2)n1?
Answer: Potency [1]: inactive; Potency [6]: inactive; Potency [2]: inactive

Question: Which Potency [6] does the source give for O=C(O)CCc1ccc(NCc2cccc(Oc3ccccc3)c2)cc1 here?
Answer: inactive

Question: What about the Potency [2] of the same molecule?
Answer: inactive

Question: Which results are given for CCc1cncnc1N1CCN(Cc2nc3ccc(C(F)(F)F)cc3[nH]2)CC1?
Answer: Potency [1]: inactive; Potency [6]: inactive; Potency [2]: inactive; Potency [9]: inactive; Potency [12]: inactive

Question: What does the source list for O=C1CCC(N2C(=O)c3ccccc3C2=O)C(=O)N1 (stereo not given)?
Answer: Potency [1]: inactive; Potency [6]: inactive; Potency [2]: inactive

Question: What does the source list for Cc1cc2c(C(C)C)c(O)c(O)c(C=O)c2c(O)c1-c1c(C)cc2c(C(C)C)c(O)c(O)c(C=O)c2c1O?
Answer: Potency [1]: 56.2 µM (active); Potency [6]: 0.377 µM (active); Potency [7]: 2.51 µM (active); Potency [8]: 2.51 µM (active); Potency [5]: 2 µM (active); Potency [10]: 35.5 µM (active); Potency [11]: inactive

Question: With CS(=O)(=O)c1cccc(CNc2nc(Nc3ccc4c(c3)CCC(=O)N4)ncc2C(F)(F)F)c1 as the molecule, how does the Potency [1] read?
Answer: 56.2 µM (active)

Question: What about the Potency [2] of the same molecule?
Answer: inactive

Question: And the Potency [9]?
Answer: inactive

Question: And the Potency [12]?
Answer: inactive

Question: For NNCCc1ccccc1, which Potency [6] is on record?
Answer: inactive

Question: And the Potency [2]?
Answer: inactive

Question: Which Potency [2] does the source give for CCN(CC)CCCC(C)Nc1nc(C)cc(Nc2ccc3nc(C)cc(N)c3c2)n1 (stereo not given) here?
Answer: inactive

Question: For OCCC#Cc1nc(-c2ccc(F)cc2)c(-c2ccncc2)n1CCCc1ccccc1, which Potency [2] is on record?
Answer: inactive

Question: For Fc1ccc(Cl)cc1-c1nc(Nc2ccncc2)c2nccnc2n1, which Potency [2] is on record?
Answer: inactive

Question: For OCCn1cc(-c2cnc3nnn(Cc4ccc5ncccc5c4)c3n2)cn1, which Potency [7] is on record?
Answer: inactive

Question: And the Potency [9]?
Answer: 50.1 µM (active)

Question: And the Potency [12]?
Answer: inactive

Question: For COc1cc2c(cc1OC)CN(CCc1ccc(NC(=O)c3cccc4c(=O)c5cccc(OC)c5[nH]c34)cc1)CC2, which Potency [7] is on record?
Answer: 44.1 µM (active)

Question: And the Potency [9]?
Answer: 39.8 µM (active)

Question: What about the Potency [12] of the same molecule?
Answer: inactive

Question: What about the Potency [5] of the same molecule?
Answer: 55.5 µM (active)
